Inconclusive results are not listed. A call without a number means that no potency is given here. Activity calls are given as the source filed them. Calls come from the whole dose curve; as a rule, active = well fitted inhibition curve with a large enough effect; inconclusive = small, poorly fitted or top-dose-only effect; inactive = no such curve, though single readings can be large or run the other way.
Potency is the fitted concentration of half-maximal effect.

This assay in a line: Primary fluorescence-based thiol-reactive (MSTI) qHTS assay for identification of artifact compounds. (AID 1845221).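 For activity change, negative = thiol reactive: thiol-reactive compounds lower the probe fluorescence signal.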 Note: nearly all actives have a fitted effect of over 65% in size. The note with it: MSTI thiol-reactivity probe, 1 h; series mostly up to 53.8 µM. The text has this: PI: Alexander Tropsha Ph.D.
UNC Eshelman School of Pharmacy
University of North Carolina, Chapel Hill, North Carolina
Hits from high-throughput screening (HTS) of chemical libraries are often false positives due to their interference with the assay detection technology. In response to this problem, we generated the largest publicly available library of chemical liabilities and developed a free webtool to predict HTS artifacts, both of which are described herein. More specifically, we generated, curated, and integrated HTS datasets for thiol reactivity, redox activity, and luciferase (firefly and nano) activity. Using these curated datasets, we developed and validated several Quantitative Structure-Interference Relationship (QSIR) models to predict nuisance behavior. […] These models were employed for virtual profiling of the National Center for Advancing Translational Science's (NCATS) in-house library, and 256 compounds for each assay were selected for the experimental validation of nuisance behavior. The BA for these external predictions ranged from 58 to 78% for compounds within the applicability domains of the models. […] The models developed in this study, along with aggregation models previously developed by our group (SCAM Detective) were implemented in "Liability Predictor," an online tool which may be used as part of chemical library design or for triaging HTS hits. Both the models and the curated datasets are publicly available at https://liability.mml.unc.edu/.
SEQUENCE No. (e.g., 1, 2, 3, etc.); […] (e.g., Cells, Incubation, Reagent, etc.); VALUE; DESCRIPTION.
1; Reagent; 4 uL; […].
2; Compounds and control; 16 nL; Kalypsis pin tool (Wako USA) equipped with a 1536-well pin head.
4; Detection; Fluorescence, ViewLux microplate reader, 525 nm excitation, 598 nm emission.
NOTES (numbers refer to Sequence numbers above)
1. Assays determining (E)-2-(4-mercaptostyryl)-1,3,3-trimethyl-3H-indol-1-ium (MSTI) reactivity were performed as previously described in the literature with modifications for the quick identification of compounds reacting with thiol. In brief, 4 uL of MSTI or positive control Acetyl-MSTI (final concentrations of 4 uM and 4 uM, respectively) in assay buffer (2% DMSO in 1X PBS pH 7.4) was dispensed into all wells of a 1536-well assay plate (solid-bottom black plate; Greiner Bio One, Monroe, NC).
2. A Wako Pin-tool (Wako Automation, Richmond, VA) was used to transfer 16 nL of compounds (consisting of 7-plates in qHTS format, final concentration range 18.3 nM to 114 uM) or control MLS001163887 (final concentration range 1.22 nM to 40 uM).
3. Plates were centrifuged (121xg, 15 seconds) and incubated for 1 hour at room temperature protected from light.
4. Samples were read for fluorescence (Ex/Em = 525(20)/598(25) nm) on a ViewLux CCD imager (PerkinElmer). Data were normalized to Acetyl-MSTI (0% activity) and MSTI (100% activity) and the resulting percent inhibition data were fitted to a 4-parameter Hill equation using NCATS in-house software.
(qHTS replaces the single test concentration by a dilution series.)
On to `CC1(C)CC[C@]2(C(=O)O[C@@H]3O[C@H](CO)[C@@H](O)[C@H](O)[C@H]3O)CC[C@]3(C)C(=CCC4[C@@]5(C)C[C@@H](O)[C@H](O)[C@@](C)(CO)C5CC[C@]43C)C2C1` (stereo not given in full), for which the Potency entry was “inactive”.
The same measure, in the same setting: the same measure for `CC1(C)CCC(C)(C)c2cc([C@@H](O)C(=O)Nc3ccc(C(=O)O)cc3F)ccc21`: “inactive”.
For `C[C@]1(OC(=O)/C=C/c2ccccc2)C[C@H](O)[C@]2(O)C=CO[C@@H](O[C@@H]3O[C@H](CO)[C@@H](O)[C@H](O)[C@H]3O)C12` (stereo not given in full), the Potency result was “inactive”.
With `C=C1C(=O)O[C@H]2[C@H]1[C@@H](OC(=O)C(C)CO)C[C@@]1(C)[C@H](O)CCC(=O)[C@H]21` (stereo not given in full), the Potency entry was “inactive”.
Regarding `OC1COC(OCC2OC(OCCc3ccccc3)C(O)C(O)C2O)C(O)C1O` (stereo not given), the Potency was 4.12 µM (active).
For the compound `O=C(OCc1cccc(O)c1O[C@@H]1O[C@H](CO)[C@@H](O)[C@H](O)[C@H]1O)C1(O)C(=O)C2C=CC1C1C=CC(=O)C(O)(C(=O)OCc3cccc(O)c3O[C@@H]3O[C@H](CO)[C@@H](O)[C@H](O)[C@H]3O)C21` (stereo not given in full), the activity change, negative = thiol reactive was 11.6% [at 11.5 µM] (inactive).
On to `CC(=O)OC1C(O)CC(O[C@@H]2O[C@H](CO)[C@@H](O)[C@H](O)[C@H]2O)C2CCC3C(=O)OC(c4ccoc4)CC3(C)C21` (stereo not given in full), for which the Potency result was “inactive”.
On the same count and under the same terms, the same measure for `C/C1=C\C[C@H](O[C@@H]2O[C@H](CO)[C@@H](O)[C@H](O)[C@H]2O)/C(C)=C/[C@H]2OC(=O)[C@H](C)[C@@H]2CC1`: 7.33 µM (active); for `OC[C@H]1O[C@@H](Oc2cc(O)cc(-c3cc4ccc(O)cc4o3)c2)[C@H](O)[C@@H](O)[C@@H]1O`: 5.19 µM (active); for `C/C(=C/CCC(CO)C1CCC2(C)C3CCC4C(C)(C)C(OC5OC(CO)C(O)C(O)C5O)CC(O)C45CC35CCC12C)COC1OC(CO)C(O)C(O)C1O` (stereo not given): “inactive”.
As for `C/C=C(\C)C(=O)O[C@H]1[C@H](O)[C@]2(COC(C)=O)[C@H](O)C[C@]3(C)C(=CCC4[C@@]5(C)CC[C@H](O[C@@H]6O[C@H](C(=O)O)[C@@H](O[C@@H]7O[C@H](CO)[C@@H](O)[C@H](O)[C@H]7O)[C@H](O)[C@H]6O[C@@H]6O[C@H](CO)[C@@H](O)[C@H](O)[C@H]6O)[C@](C)(CO)C5CC[C@]43C)[C@@H]2CC1(C)C` (stereo not given in full), the activity change, negative = thiol reactive is 113% [at 11.5 µM] (inactive).
As to `COc1c(C)c2c(c(O)c1C/C=C(\C)CC/C=C(\C)CCC(=O)O)C(=O)OC2`, the Potency result is “inactive”.
Same read-out and setting: the same measure for `CC(=O)C1CCC2(C)C3=C(CCC12C)C1(C)CCC(=O)C(C)(C)C1CC3` (stereo not given): “inactive”; for `Cc1cc(N2CCCCC2)nc2ccccc12`: “inactive”; for `OC[C@H]1O[C@@H](n2cnc3c(NCc4ccc(O)cc4)ncnc32)[C@H](O)[C@@H]1O`: “inactive”.
On the same count and under the same terms, the same measure for `CC1=C2C3OC(=O)C(C)C3(O)CCC2(C)CCC1=O` (stereo not given): 23.8 µM (active).
The same measure, in the same setting: the same measure for `CC1C/C=C/C=C\CCCCC(O)C/C=C/C(=O)O1` (stereo not given): “inactive”; for `C/C(=C\CO)CC/C=C(\C)C(=O)O[C@H]1[C@H](OC2OC=C(C(=O)O)C3CCC(C)(O)C23)O[C@H](CO)[C@@H](O)[C@@H]1O` (stereo not given in full): 11.6 µM (active).
On to `COc1ccccc1[C@@H]1C2=C(CC(C)(C)CC2=O)Nc2n[nH]c(C(F)(F)F)c21`, for which the Potency entry is “inactive”.
As for `O=C1N(CC2CCCCN2)CCN1c1ccccc1` (stereo not given), the Potency result was “inactive”.
On the same count and under the same terms, the same measure for `C[C@@H]1CC[C@]2(C)C3(C)CC[C@@]2(OC3=O)[C@@]12C[C@H](c1ccoc1)OC2=O`: “inactive”.
On the same count and under the same terms, the same measure for `CCOC(=O)[C@H](CCc1ccccc1)N[C@@H](C)C(=O)N1C2CCCCC2C[C@H]1C(=O)O` (stereo not given in full): “inactive”; for `C[C@@H]1C/C=C/C=C\C=C\C=C\[C@H](O[C@@H]2O[C@H](C)[C@@H](O)[C@H](N)[C@@H]2O)C[C@@H]2O[C@](O)(C[C@@H](O)C[C@H]3O[C@@H]3/C=C/C(=O)O1)C[C@H](O)[C@H]2C(=O)O`: “inactive”; for `CC(C)c1cc2c(c(O)c1O[C@@H]1O[C@H](CO)[C@@H](O)[C@H](O)[C@H]1O)CC1(O)CCC(O)C(C)(C)C1CC2` (stereo not given in full): 9.22 µM (active).
Consider `C[C@@H]1O[C@@H](O[C@H]2[C@H](O)[C@@H](O)[C@H](OC[C@H]3O[C@@H](OC(=O)[C@]45CCC(C)(C)C[C@H]4C4=CCC6[C@@]7(C)C[C@H](O)[C@H](O[C@@H]8O[C@H](CO)[C@@H](O)[C@H](O)[C@H]8O)[C@@](C)(C(=O)O)C7CC[C@@]6(C)[C@]4(C)CC5)[C@H](O[C@@H]4O[C@H](CO)[C@@H](O)[C@H](O)[C@H]4O)[C@@H](O)[C@@H]3O)O[C@@H]2CO)[C@H](O)[C@H](O)[C@H]1O` (stereo not given in full), for which the activity change, negative = thiol reactive is 1.9% [at 11.5 µM] (inactive).
With `CC(C)=CCC/C(C)=C/CC/C(C)=C/CC[C@]1(C)CCc2cc(O)cc(C)c2O1`, the Potency entry was “inactive”.
Consider `COc1ccc(C)c2sc(NC(=O)c3ccncc3)nc12`, for which the Potency entry was “inactive”.
Regarding `CCC(C)(O)C(O)C(=O)OCc1ccc(O[C@@H]2O[C@H](CO)[C@@H](O)[C@H](O)[C@H]2O)c(OC)c1` (stereo not given in full), the Potency entry was “inactive”.
Regarding `CN1CCC(c2c[nH]c3ccc(NC(=O)c4ccc(F)cc4)cc23)CC1`, the Potency result is “inactive”.
On to `CC1(C)CCCC2(C)C(CO)C3CCC2C31` (stereo not given), for which the Potency entry is “inactive”.
The same measure, in the same setting: the same measure for `CCC(NC(=O)CC(NC(=O)C(CO)NC(=O)C(CC)NC(=O)c1ccc[nH]1)c1ccccc1)C(=O)O` (stereo not given): “inactive”.
Turning to `C=C1C(OC(C)=O)C(=O)C2C(C)(C)C(OC(C)=O)CCC2(C)C1CC(OC(C)=O)/C(C)=C/COC(C)=O` (stereo not given), the Potency result is “inactive”.
Take `C=C1CCC2C(C)(C)CC(=O)CC2(C)C1CCC(C)CCOC(C)=O` (stereo not given): the Potency result is “inactive”.
As to `CCOc1nc2cccc(C(=O)O)c2n1Cc1ccc(-c2ccccc2-c2noc(=O)[nH]2)cc1`, the Potency entry is “inactive”.
Same read-out and setting: the same measure for `C[C@H]1[C@H](C)CC[C@]2(C(=O)O)CC[C@]3(C(=O)O)C(=CCC4[C@@]5(C)CC[C@H](O[C@@H]6O[C@H](C)[C@@H](O)[C@H](O)[C@H]6O)C(C)(C)C5CC[C@]43C)[C@H]12` (stereo not given in full): “inactive”.
Still for that read-out and setting: the same measure for `CCC(C)/C=C(C)/C=C/C1=CC2=C(Cl)C(=O)C(C)(OC(C)=O)C(=O)C2=CN1CCCC(=O)O` (stereo not given): 0.367 µM (active); for `CC(C)(O)C1CC=C(C(=O)OCC2OC(Oc3c(O)cc(C(=O)O)cc3O)C(O)C(O)C2O)CC1` (stereo not given): 0.822 µM (active).
The same measure, in the same setting: the same measure for `COC(=O)C1C(CC(C)=O)C=CC(O)C12Oc1cc(C)cc(O)c1C2=O` (stereo not given): 5.85 µM (active); for `C=C1CCC2C(C)(C)C(O)CCC2(C)C1CCC(C)CCOC(=O)CCC(=O)O` (stereo not given): “inactive”; for `C=C(C(=O)O)[C@@H]1CC=C2CCC[C@H](C)[C@@]2(C)C1`: “inactive”.

For the origin of these results see PubChem BioAssay (NCATS).
